# System: JAK1(JH2domain-pseudokinase)
# 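Also: kd values determined as follow-up on hits from a single-replicate KINOMEscan panel screen.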
row,SMILES,Kd [nM]
1,COc1ccc2nc(-c3cccc(C)n3)nc(Nc3ccncc3)c2c1 [GSK204919],260
2,Cc1nnc(-c2ccc3occ(-c4ccc(S(C)=O)cc4)c3c2)[nH]1 (centres unmarked),190
3,Cc1cccc(-c2nc(Nc3ccc4[nH]ncc4c3)c3ccccc3n2)n1 [GW857175],650

# System: JAK2(JH1domain-catalytic)
row,SMILES,Kd [nM]
1,Cl.NC(=O)c1cccc(Nc2nccc(Nc3ccc(Oc4cccc(Cl)c4)c(Cl)c3)n2)c1 [GW659008],400
2,COc1ccc(CNC(=O)NC2CCN(c3ccnc(Nc4cc(OC)c(OC)c(OC)c4)n3)C2)cc1 (centres unmarked) [GSK1379748],350
3,O=S(=O)(c1ccc(-c2ccnc3[nH]ccc23)cc1)N1CCCC1 [GSK846226],360
4,CSc1nn2c(=O)cc(N3CCOCC3)nc2n1Cc1cccc(C(F)(F)F)c1C [GSK2363608],> 10000
5,Cc1cccc(-c2cc(Nc3ccncc3)c3ccccc3n2)n1 [GSK223675],> 10000
